Laboratory results from PubChem BioAssay (Tox21).
Results filed as inconclusive are left out. Activity calls are given as the source filed them. Unless noted, the call rests on the fitted dose curve.

The compounds below were run against Vitamin D3 receptor (Homo sapiens) (UniProt P11473) (assay: qHTS assay to identify small molecule agonists of the vitamin D receptor (VDR) signaling pathway (AID 743222)). Details: HEK293T VDR-UAS-bla, beta-lactamase FRET ratio, 16 h; series mostly up to 63.5 µM.
How it was run: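 Following 4 h attachment at 37C, VDR-bla cells (2,000 per well) received DMSO-dissolved compounds or controls. After 16 h incubation, LiveBLAzer B/G FRET substrate was added and fluorescence read 2 h later at room temperature.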

Chain of Vitamin D3 receptor (Homo sapiens) (P11473 whole entry, looked up): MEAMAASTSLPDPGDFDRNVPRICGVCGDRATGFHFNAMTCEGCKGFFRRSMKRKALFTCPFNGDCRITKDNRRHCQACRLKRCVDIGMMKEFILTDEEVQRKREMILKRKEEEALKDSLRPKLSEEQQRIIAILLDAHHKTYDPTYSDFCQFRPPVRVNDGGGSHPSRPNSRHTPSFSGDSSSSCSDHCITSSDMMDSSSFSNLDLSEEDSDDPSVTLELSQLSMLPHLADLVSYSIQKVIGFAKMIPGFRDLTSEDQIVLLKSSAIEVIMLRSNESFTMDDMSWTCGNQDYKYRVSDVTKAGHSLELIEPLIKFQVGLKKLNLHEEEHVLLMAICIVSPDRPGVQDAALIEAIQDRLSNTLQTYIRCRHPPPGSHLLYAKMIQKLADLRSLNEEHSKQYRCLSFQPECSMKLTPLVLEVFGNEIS

SMILES	outcome
C[C@H](O)C(=O)Nc1c(I)c(C(=O)NC(CO)CO)c(I)c(C(=O)NC(CO)CO)c1I	inactive
CCC(C)OC(=O)N1CCCCC1CCO (centres undefined)	inactive
CC1=CCC2C(C1)C2(C)C (centres undefined)	inactive
CC(C)c1cccc(O)c1	inactive
CCC(=O)/C=C/c1ccc(OC)cc1	inactive
Nc1cc(N)cc(C(=O)O)c1	inactive
Cc1c(F)cc2c(=O)c(C(=O)O)cn3c2c1CCC3C (centres undefined)	inactive
CC12CCC(CC1=O)C2(C)C (centres undefined)	inactive
OC/C=C/c1ccccc1	inactive
CCn1c(=O)c2c(nc(/C=C/c3ccc(OC)c(OC)c3)n2C)n(CC)c1=O	inactive
CCOC(=O)Nc1ccc2c(c1)N(C(=O)CCN1CCOCC1)c1ccccc1S2	inactive
CN(C)CCOC(c1ccc(Cl)cc1)c1ccccn1 (centres undefined)	inactive
Oc1cc(O)c2c(c1)O[C@H](c1ccc(O)c(O)c1)[C@H](O)C2	inactive
CCCCCCOC(=O)CC(CC(=O)OCCCCCC)(OC(=O)CCC)C(=O)OCCCCCC	inactive
CC(C)(O)Cc1ccccc1	inactive
CC(=O)N[C@@H](CCC(N)=O)C(=O)O	inactive
CCCCCOC(=O)Nc1nc(=O)n([C@@H]2O[C@H](C)[C@@H](O)[C@H]2O)cc1F	inactive
C=C(C)C(=O)NCCCN(C)C	inactive
NC1CCN(c2cccc(Cl)n2)CC1	inactive
NC(=O)CCCCC1CCSS1 (centres undefined)	inactive
Cc1cc(C)cc(OCC2CNC(=O)O2)c1 (centres undefined)	inactive
CC(C)N1C(=O)c2ccccc2C1=O	inactive
CC(C=O)Cc1ccc(C(C)C)cc1 (centres undefined)	inactive
N#CCN(CC#N)CCN(CC#N)CC#N	inactive
Nc1nc2c(ncn2CCC(CO)CO)c(=O)[nH]1	inactive

These compounds were tested against Vitamin D3 receptor (Homo sapiens) (UniProt P11473) (assay: qHTS assay to identify small molecule antagonists of the vitamin D receptor (VDR) signaling pathway (AID 743223; active means well fitted inhibition curve with a large enough effect in the signal ratio in the repeat runs, not every such curve was filed as active; the % refers to the signal ratio)). Details: VDR-UAS-bla HEK293T, beta-lactamase FRET ratio, 16 h; series mostly up to 61 µM.
How it was run: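 Beta-lactamase reporter read-out: FRET substrate fluorescence after 2 h at room temperature, following 16 h exposure of VDR-bla cells to test compound plus 3 nM (final) 1alpha,25-dihydroxyvitamin D3 agonist at 37C.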

SMILES	outcome
C[C@H](O)C(=O)Nc1c(I)c(C(=O)NC(CO)CO)c(I)c(C(=O)NC(CO)CO)c1I	inactive
CCC(C)OC(=O)N1CCCCC1CCO (centres undefined)	inactive
CC(C)c1cccc(O)c1	inactive
CCC(=O)/C=C/c1ccc(OC)cc1	inactive
Nc1cc(N)cc(C(=O)O)c1	inactive
Cc1c(F)cc2c(=O)c(C(=O)O)cn3c2c1CCC3C (centres undefined)	inactive
CC12CCC(CC1=O)C2(C)C (centres undefined)	inactive
OC/C=C/c1ccccc1	inactive
CCn1c(=O)c2c(nc(/C=C/c3ccc(OC)c(OC)c3)n2C)n(CC)c1=O	inactive
Oc1cc(O)c2c(c1)O[C@H](c1ccc(O)c(O)c1)[C@H](O)C2	inactive
CC(=O)N[C@@H](CCC(N)=O)C(=O)O	inactive
CCCCCOC(=O)Nc1nc(=O)n([C@@H]2O[C@H](C)[C@@H](O)[C@H]2O)cc1F	inactive
C=C(C)C(=O)NCCCN(C)C	inactive
NC1CCN(c2cccc(Cl)n2)CC1	inactive
NC(=O)CCCCC1CCSS1 (centres undefined)	inactive
Cc1cc(C)cc(OCC2CNC(=O)O2)c1 (centres undefined)	inactive
CC(C)N1C(=O)c2ccccc2C1=O	inactive
CC(C=O)Cc1ccc(C(C)C)cc1 (centres undefined)	inactive
N#CCN(CC#N)CCN(CC#N)CC#N	inactive
